Laboratory results published in the supplement of paper PMC13380429.
Counter-ions that a name gives are not always drawn. Values without a mark were called inactive.

Tested on: Vero E6 infected with SARS-CoV-2
Assay: inhibition of SARS-CoV-2 cytopathic effect; higher = more antiviral protection, active = above 15
Conditions: 48 h

SMILES	inhibition of SARS-CoV-2 cytopathic effect (1 nM) [%]	inhibition of SARS-CoV-2 cytopathic effect (8.33 nM) [%]	inhibition of SARS-CoV-2 cytopathic effect (100 nM) [%]	inhibition of SARS-CoV-2 cytopathic effect (833.33 nM) [%]	inhibition of SARS-CoV-2 cytopathic effect (10000 nM)
CCOC(=O)c1c(O)nc2cccc3c2c1-c1ccccc1C3=O	0.21	0.57	5.31	4.72	4.09%
O=C1Nc2ccccc2/C1=C1/Nc2ccccc2C1=O [indirubin]	-0.6	-1.11	-0.33	1.04	0.51%
C[C@H]1CN(C[C@H](Cc2ccccc2)C(=O)NCC(=O)O)CC[C@@]1(C)c1cccc(O)c1 [alvimopan]	1.74	3.07	3.04	-0.26	2.12%
COc1cc(C)c(/C=C/C(C)=C/C=C/C(C)=C/C(=O)O)c(C)c1C [acitretin]	0.15	-1.89	0.02	-0.64	-0.58%
O=C(O)/C=C/c1ccc(-c2ccc(O)c(C34CC5CC(CC(C5)C3)C4)c2)cc1 [adarotene]	-0.41	-0.4	0.7	-4.11	-6.23%
NC(=O)NC(=O)Cc1ccccc1 [phenacemide]	-1.41	0.22	-0.3	0.89	0.35%
Cn1c(=O)c2[nH]cnc2n(C)c1=O [aminophylline]	-0.89	-0.66	-1.42	-0.87	-0.09%
O=C(NCC1CCCCN1)c1cc(OCC(F)(F)F)ccc1OCC(F)(F)F (stereo not given) [flecainide]	-1.39	1.45	-0.28	3.98	-3.89%
CCC[C@@H]1CC(=O)N([C@@H](CC)C(N)=O)C1 [Brivaracetam]	-0.93	-1.72	-2.91	-2.52	1.45%
Nc1cc2c3ccccc3ccc2c2ccccc12 [6-aminochrysene]	1.36	2.29	2.99	-3.94	1.34%
O=C1CN2Cc3c(ccc(Cl)c3Cl)N=C2N1 [anagrelide]	0.79	-0.94	-1.24	-0.35	0.92%
COC(=O)[C@@H]1[C@H]2C[C@H]3c4[nH]c5ccccc5c4CCN3C[C@@H]2CC[C@@H]1O [yohimbine]	0.18	2.4	1.41	-1.6	-0.14%
Cc1ccc(/C=N/NC(=O)c2ccccc2Oc2ccccc2)o1	-1.75	-0.44	-0.55	0.13	0.97%
CC(C)[C@H](CO)Nc1nc(Nc2cc(N)cc(Cl)c2)c2ncn(C(C)C)c2n1 [aminopurvalanol-a]	4.14	0.51	-1.34	-0.35	-6.98%
Cc1cc(-c2ccccc2)nnc1NCCN1CCOCC1 [minaprine]	0.27	0.75	-0.02	1.16	1.01%
Clc1ccc(N/N=C(\c2ccccc2)c2ccccn2)nc1	-0.45	-0.79	-1.98	9.6	16.5% (active)
Cc1cc2c(N3CCCC3)nc(N3CCCC3)nc2n1C	1.39	5.02	4.75	3.21	3.47%
CC(Oc1ccc(O)cc1)(P(=O)(O)O)P(=O)(O)O	-3.21	-1.85	3.91	-1.36	-1.37%
O=C(OCC(O)CO)c1ccccc1Nc1ccnc2c(C(F)(F)F)cccc12 (stereo not given) [floctafenine]	0.71	6.76	1.82	3.08	3.04%
CCCCCCCCCCCC[N+](C)(C)CCOc1ccccc1 [domiphen]	-2.49	-1.64	0.17	0.26	-8.43%

SMILES	inhibition of SARS-CoV-2 cytopathic effect (1 nM) [%]	inhibition of SARS-CoV-2 cytopathic effect (8.33 nM) [%]	inhibition of SARS-CoV-2 cytopathic effect (100 nM) [%]	inhibition of SARS-CoV-2 cytopathic effect (833.33 nM) [%]	inhibition of SARS-CoV-2 cytopathic effect (10000 nM)
COc1ncc(-c2ccc3c(Nc4cc(Oc5cc(F)cc(F)c5)cc(C(=O)O)c4)c(S(=O)(=O)NC4CC4)cnc3c2)c(OC)n1	0.82	2.2	0.69	2.71	1.3%
OC(CN1CCN(c2cccc(Cl)c2)CC1)C(c1ccccc1)c1ccccc1 (stereo not given)	2.69	4.95	2.68	1.94	3.63%
Cc1cccc(C)c1OCC(C)N (stereo not given) [mexiletine]	4.03	3.45	2.85	7.08	5.03%
O=C(O)CCC(=O)O [succinic-acid]	-0.06	-1.83	-1.13	-0.66	2.3%
Oc1cc2c(cc1O)[C@H]1c3ccccc3CN[C@@H]1CC2 (racemic) [dihydrexidine]	-2.37	-1.57	0.62	-2.04	2.92%
CC[C@H](CO)Nc1nc(Nc2cccc(-c3ccccn3)c2)c2ncn(C(C)C)c2n1	-2.32	0.36	0.93	1.09	-7.74%
C=C[C@@H]1C[C@]1(NC(=O)[C@@H]1C[C@@H]2CN1C(=O)[C@H](C(C)(C)C)NC(=O)O[C@@H]1C[C@H]1CCCCCc1nc3ccc(OC)cc3nc1O2)C(=O)NS(=O)(=O)C1CC1 [grazoprevir]	-0.59	-3.18	-2.52	1.78	1.23%
FC(F)(F)c1ccc(N2CCNCC2)nc1Cl	1.34	-0.28	0.72	1.94	-3.98%
Nc1nc(O)c2ncn(CCC(CO)CO)c2n1 [penciclovir]	-0.77	-0.01	-0.81	0.81	-2.4%
N#Cc1ccc(-c2csc(NN=C3CCCC3)n2)cc1 [remodelin]	0.9	1	1.18	0.48	0.34%
Cc1ccc(/C=C2\CNC/C(=C\c3ccc(C)cc3)C2=O)cc1	-3.15	-1.97	-0.54	-0.34	0.13%
CC1C(=O)OC2C(O)C34C5CC(C(C)(C)C)C36C(OC(=O)C6O)OC4(C(=O)O5)C12O (stereo not given) [ginkgolide-B]	1.36	0.56	-1.98	2.69	0.1%
Nc1ccccc1S(N)(=O)=O [2-aminobenzenesulfonamide]	0.91	2.45	3.94	3.53	-0.71%
COc1ccc(COc2cc3oc(=O)c4cc(C(C)O)ccc4c3cc2OC)cc1 (stereo not given) [palomid-529]	0.28	-1.83	0.02	-0.05	1.22%
COC(=O)C1=C(C#N)NC(C)=C(C(=O)OC(C)C)C1c1cccc([N+](=O)[O-])c1 (stereo not given) [nilvadipine]	-1.91	-2.45	0.29	5.15	3.78%
O=C(Cn1ccnc1[N+](=O)[O-])NCc1ccccc1 [benznidazole]	-0.15	-0.69	-2.08	-0.42	0.58%
CC[C@H](C)[C@H](N)C1=N[C@H](C(=O)N[C@@H](CC(C)C)C(=O)N[C@H](CCC(=O)O)C(=O)N[C@H](C(=O)N[C@H]2CCCCNC(=O)[C@H](CC(N)=O)NC(=O)[C@@H](CC(=O)O)NC(=O)[C@H](Cc3cnc[nH]3)NC(=O)[C@@H](Cc3ccccc3)NC(=O)[C@H]([C@@H](C)CC)NC(=O)[C@@H](CCCN)NC2=O)[C@@H](C)CC)CS1 [bacitracin]	-0.71	2.89	-2.3	-1.54	-0.85%
Cc1cc([C@@H](C)Nc2ccccc2C(=O)O)c2nc(N3CCOCC3)cc(=O)n2c1	-0.68	-0.79	-4.63	-7.74	-2.98%
CC[C@@H](c1cccc(O)c1)[C@@H](C)CN(C)C [Tapentadol (hydrochloride)]	2	1.05	1.07	3.03	-0.29%
Oc1cccc(-c2c3nc(c(-c4cccc(O)c4)c4ccc([nH]4)c(-c4cccc(O)c4)c4nc(c(-c5cccc(O)c5)c5ccc2[nH]5)CC4)C=C3)c1 [temoporfin]	-0.78	3.96	-0.62	-2.48	-5.99%
